Compound activity from PubChem.
This is a sample that favours compounds with a hit; in the whole collection about 3.2% have one here.
MsrA inh – bovine MsrA enzyme inhibitors, primary screen, biochemical, absorbance, HTS. purified bovine MsrA, absorbance read-out. inhibition, % at 15.5 µM. 360,000 compounds, 0.75% hits. AID 651718, 2012; in the data active = inhibition above about 4.5%
bovine MsrA act – bovine MsrA enzyme activators, primary screen, biochemical, absorbance, HTS; purified bovine MsrA, absorbance read-out; activation, % at 10.6 µM; 360,000 compounds, 0.3% hits; AID 602163, 2012; in the data active = activation above about 7.5%
PG9 binder – binders of HIV-1 gp120 antibody PG9, primary screen, biochemical, TR-FRET; HIV-1 gp120 / PG9 antibody interaction; inhibition, % at 6.7 µM; AID 624416, 2012; 360,000 compounds, 0.43% hits; TR-FRET gp120-PG9 antibody binding; in the data active = inhibition above about 8.5%
HGIII-sPLA2 inh – human group III sPLA2 inhibitors, primary screen, biochemical, QFRET, BODIPY PC-A2 liposome substrate. Group 3 secretory phospholipase A2 (Homo sapiens), Q9NZ20. QFRET BODIPY PC-A2 liposome hydrolysis, fluorescence. inhibition, % at 12.2 µM. 370,000 compounds, 0.56% hits;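 active = inhibition above mean plus 3 SD of compounds lying within the high and low control bounds, cut at about 19% in these data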
Target sequence (Q9NZ20 whole entry, looked up): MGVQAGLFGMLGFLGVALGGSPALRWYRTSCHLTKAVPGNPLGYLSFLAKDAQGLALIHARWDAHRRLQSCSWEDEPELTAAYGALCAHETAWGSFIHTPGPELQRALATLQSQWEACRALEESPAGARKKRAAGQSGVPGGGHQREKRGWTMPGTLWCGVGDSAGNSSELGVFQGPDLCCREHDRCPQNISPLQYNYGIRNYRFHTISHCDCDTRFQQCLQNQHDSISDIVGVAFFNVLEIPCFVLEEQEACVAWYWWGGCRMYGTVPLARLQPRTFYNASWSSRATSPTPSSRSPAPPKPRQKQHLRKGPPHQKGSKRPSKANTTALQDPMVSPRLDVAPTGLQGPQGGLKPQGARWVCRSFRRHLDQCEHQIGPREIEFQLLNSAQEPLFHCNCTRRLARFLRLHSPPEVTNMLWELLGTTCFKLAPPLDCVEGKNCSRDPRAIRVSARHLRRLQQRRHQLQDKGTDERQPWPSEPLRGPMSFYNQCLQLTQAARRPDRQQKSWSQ
rCAG RNA binder – binders of r(CAG) RNA repeats, primary screen, biochemical, fluorescence. r(CAG) RNA repeat, TO-PRO-1 dye displacement fluorescence. inhibition, % at 3 µM. 370,000 compounds, 1.3% hits. AID 651821, 2012;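 active = inhibition above the plate cutoff, the mean of all test compounds on that plate plus 3 SD, cut at about 35% in these data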;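 note: higher means more dye released from RNA so lower well fluorescence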
rCAG binder conf – small molecules binding CAG repeat RNA – biochemical, fluorescence, confirmation | shares compounds with rCAG RNA binder | r(CAG) RNA repeat, TO-PRO-1 dye displacement fluorescence | inhibition, % at 3 µM | 4,300 compounds, 70% hits | AID 652065, 2013;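 active = inhibition above a per-plate cutoff, the mean inhibition of sample wells plus 3 SD, cut at about 35% in these data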;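 note: loss of TO-PRO-1 fluorescence as compound displaces dye from 1x1 AA loop RNA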
DNA CAG counter – displacement of TO-PRO-1 from CAG DNA duplex, counter-screen for rCAG RNA repeat binder project, biochemical, fluorescence, TO-PRO-1 dye, d(CAG) DNA oligo. shares compounds with rCAG RNA binder. d(CAG) DNA oligo TO-PRO-1 dye displacement. inhibition, % at 3 µM. 4,300 compounds, 94% hits;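 active = inhibition above its plate's cutoff, the mean test-well inhibition plus 3 SD, cut at about 4.8% in these data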;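 note: hits displace the dye from DNA and so lower well fluorescence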
dCAG dye DR – inhibitors of DNA CAG/GTC TO-PRO-1 complex, dose response, counter-screen for rCAG RNA repeat binder project, biochemical, fluorescence, TO-PRO-1 dye. shares compounds with rCAG RNA binder. DNA CAG/GTC duplex TO-PRO-1 dye displacement fluorescence. IC50, µM. 250 compounds, 20% hits. AID 686960, 2013; in the data active = IC50 below about 10 µM
A number is an active result; 0 = inactive; - = no result shown.

SMILES | MsrA inh | bovine MsrA act | PG9 binder | HGIII-sPLA2 inh | rCAG RNA binder | rCAG binder conf | DNA CAG counter | others
COc1cccc(-c2coc3cc4oc(=O)c(CCC(=O)O)c(C)c4cc23)c1 | 0 | 0 | 0 | 0 | 47 | 47 | 14
COc1ccccc1NC(=O)c1cc2cc(Br)ccc2cc1O | 0 | 0 | 0 | 0 | 71 | 49 | 25
COc1cc(C)ccc1S(=O)(=O)NC(=O)C1(C)CCN1C(=O)C1(c2ccc(Cl)cc2)CCC1 (stereo not given) | 0 | 0 | 0 | 0 | 42 | 0 | 5.4
COC(=O)[C@]12C[C@H](CC(=O)N3CCN(C(=O)C4CC4)CC3)C(=O)N(CCc3ccc(OC)c(OC)c3)C1=C[C@H](C1CCCC1)O[C@@H]2C | - | - | - | 0 | 0 | - | -
CC1(C(=O)NS(=O)(=O)c2ccc(Cl)cc2)CCN1C(=O)c1ccccc1CCc1ccccc1 (stereo not given) | 0 | 0 | 0 | 0 | 44.7 | 58.5 | 19.6
CC1(C(=O)NS(=O)(=O)c2ccccc2Cl)CCN1C(=O)c1ccccc1CCc1ccccc1 (stereo not given) | 0 | 0 | 0 | 0 | 57.1 | 63.0 | 18.9
O=C1C(NC(=O)N2c3ccccc3C=Cc3ccccc32)CCCCN1Cc1cccc(C(F)(F)F)c1 (stereo not given) | - | - | - | 0 | 0 | - | -
CC(C)CN1C(=O)C[C@@]2(C(=O)N(C)c3ccc(NC(=O)c4cc(F)ccc4F)cc32)C1c1ccccc1 (stereo not given in full) | - | - | - | 0 | 0 | - | -
COc1cc([C@@H]2CC=C(C(=O)O)[C@H](c3cccc(Cl)c3)N2S(=O)(=O)c2ccc(C)cc2)cc(OC)c1OC | 0 | 0 | 0 | 0 | 45 | 45 | 10
COc1ccc(C)cc1NC(=O)NNC(=O)c1cc2ccccc2cc1O | 0 | 0 | 0 | 0 | 58 | 42 | 15
COc1cc([C@@H]2CC=C(C(=O)O)[C@H](c3ccc(C)cc3)N2S(=O)(=O)c2ccc(C)cc2)cc(OC)c1OC | 0 | 0 | 0 | 0 | 35 | 42 | 8.6
NC(=O)c1ccccc1NC(=O)COC(=O)CSCc1cccc(Cl)c1 | 0 | 0 | 0 | 0 | 0 | - | -
COc1ccc(-c2cc(-c3ccccc3)nc(SC(C)C(=O)O)c2C#N)cc1 (stereo not given) | 0 | 0 | 0 | 0 | 70.5 | 75.7 | 38.0
Cc1ccccc1CNC(=O)c1csc([C@H]2C[C@H](O)[C@@H](CO)O2)n1 | 0 | 0 | 0 | 0 | 0 | - | -
CC(=O)Nc1ccc(NC(=O)c2cc(=O)c3cc(C)cc(C)c3o2)cc1 | 0 | 0 | 0 | 0 | 0 | - | -
C=CCNC(=S)Nc1sc2c(c1C(=O)OCC)CCN(C(=O)OCC)C2 | 0 | 0 | 0 | 0 | 0 | - | -
CCOC(=O)C1=C(O)/C(=C/c2ccc(OCC(=O)O)c(OC)c2)SC1=Nc1ccc(OC)cc1 | 0 | 0 | 0 | 0 | 52 | 65 | 20
Cc1ccc(Cl)cc1NC(=O)c1cc(NC(=O)CCCC(=O)O)ccc1N1CCCCC1 | 0 | 0 | 0 | 0 | 51 | 56 | 18
O=C(Nc1ccccc1)Nc1nnc(Cc2ccc(F)cc2)s1 | 0 | 0 | 0 | 0 | 36 | 0 | 12
CN(C1CCCCC1)S(=O)(=O)c1ccc2c(c1)c(=O)c(C(=O)O)cn2C | 0 | 0 | 0 | 0 | 0 | - | -
COCC(=O)N[C@@H]1C[C@@H]2O[C@H](CO)CC[C@@H]2O[C@@H]1CCc1ccc(-c2ccccc2)cc1 | - | - | - | 0 | 0 | - | -
C[C@H]1[C@@H](OC(=O)Nc2ccccc2C(F)(F)F)CC[C@@]23CCCN2C(=O)CCC[C@@H]13 | - | - | - | 0 | - | - | -
O=C(O)COc1ccc(/C=N/NC(=O)c2cn(-c3ccccc3)nc2-c2ccccc2)cc1 | 0 | 0 | 0 | 0 | 43 | 35 | 10
CC1CCC2(CCC(=O)N2CCCOC(=O)NC(C)(C)C)CC1 (stereo not given) | - | - | - | 0 | 0 | - | -
Nc1ccc(Cl)c(NC(=O)c2cccs2)c1 | 0 | 0 | 0 | 0 | 0 | - | -
SMILES | MsrA inh | bovine MsrA act | PG9 binder | HGIII-sPLA2 inh | rCAG RNA binder | rCAG binder conf | DNA CAG counter | others
CC(=O)Nc1ccc(SC[C@H](Cc2ccccc2)N2CC[C@@H](C(C)(C)C)CCC2=O)cc1 | 0 | 0 | 0 | 0 | 0 | - | -
CCOC(=O)[C@]12CCCC3=C1N(CCC3)C(=O)[C@@H](CC(=O)NCCC(C)C)C2 | - | - | - | 0 | 0 | - | -
N#C/C(=N\Nc1cccc(C(F)(F)F)c1)C(=O)c1csc(-c2cccnc2)n1 | 0 | 0 | 0 | 0 | 86 | 80 | 49
O=C1NN(c2ccc(Cl)c(Cl)c2)C(=O)/C1=C/c1ccc(-c2ccccc2C(=O)O)o1 | 0 | 0 | 0 | 0 | 73.3 | 66.5 | 26.4
COc1cccc(-n2c(=O)c3ccccc3n3c(=S)[nH]nc23)c1 | 0 | 0 | 0 | 0 | 0 | - | -
Cc1ccccc1CN1CCCCC(NC(=O)c2ccc(-c3ccccc3)cc2)C1=O (stereo not given) | - | - | - | 0 | 0 | - | -
CCCCCCCCN1[C@@H](CC(=O)O)c2ccc(C(F)(F)F)cc2S1(=O)=O | 0 | 0 | 0 | 0 | 52 | 0 | 0
COc1ccc(C(C)=NNc2ccc([N+](=O)[O-])cc2S(=O)(=O)Nc2ccccc2C(=O)O)c(OC)c1 | 0 | 0 | 0 | 0 | 77 | 93 | 78
O=C(O)/C(=C\c1ccc(F)cc1)c1ccc(-c2ccccc2)cc1 | 0 | 0 | 0 | 0 | 38 | 40 | 9.7
O=c1nc2s/c(=C\c3ccc(-c4ccccc4[N+](=O)[O-])o3)c(=O)n2nc1-c1ccccc1 | 0 | 0 | 0 | 0 | 46.3 | 51.3 | 25.4
Cc1cccc2cc(/C=N/Nc3ccc(C(=O)O)cc3)c(Cl)nc12 | 0 | 0 | 0 | 0 | 47 | 43 | 11
Cc1ccc2c(c1)N(CCCC(=O)NCc1c(F)cccc1F)C(=O)CO2 | - | - | - | 0 | 0 | - | -
CC1(C(=O)NS(=O)(=O)c2ccc(Cl)cc2)CCN1C(=O)C1(c2ccccc2)CCCC1 (stereo not given) | 0 | 0 | 0 | 0 | 49.9 | 40.1 | 11.8
O=C(c1ccc(C#Cc2ccccc2)cc1)N1CCC(O)CC1 | - | - | - | 0 | 0 | - | -
CC(=O)Nc1sc2c(c1-c1cc3ccccc3o1)CCNC2 | - | - | - | 0 | - | - | -
O=S(=O)(Nc1ccc(-c2csc(-c3ccccc3)n2)cc1)c1ccc(F)cc1 | 0 | 0 | 0 | 0 | 0 | - | -
